Assay [1] deals with Human papillomavirus type 1a protein E7 (residues 44-93). As to the kind of experiment: HPV1a E7 fragment binders on microarrays, primary screen, biochemical, small-molecule microarray, residues 44-93, 635 nm fluorescence (AID 1108).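 Note: E7 fragment applied at 1 µg/mL in TBST for 1 h at 4 C; score combines spot fluorescence with its signal to noise ratio.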 The following applies: small-molecule microarray binding, fluorescence 635 nm; higher = more signal.
The nature of assay [2]: modulators of HCV replicon luciferase signal, primary screen, HCV replication inhibitor project, Huh7 cells, luciferase reporter (AID 1109).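 Note: huh7 hepatoma cells harbouring a luciferase neomycin HCV replicon reporter; luciferase luminescence as measure of HCV replicon replication; test concentration not given here.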 To be noted: 48 h, higher = more signal. Background: A replicon is a self-replicating genome or part of one, used to study replication in cells.
Assay [3] addresses Left-right determination factor 2 (Homo sapiens) (UniProt O00292). As to the kind of experiment: LEFTY2 binders on small-molecule microarrays, primary screen, biochemical, small-molecule microarray, 635 nm fluorescence scan (AID 1110). The following applies: LEFTY2 binding, higher = more signal.
The target of assay [4] is Calmodulin-1 (Homo sapiens) (UniProt P0DP23). The experiment in a line: CALM1 binders on microarrays, EGTA buffer, profiling panel, biochemical, small-molecule microarray, Cy5-labelled CALM1 (AID 1111).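 Note: labelled calmodulin applied in Tris saline Tween buffer holding calcium plus EGTA and DTT.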 The following applies: Cy5-CALM1 binding fluorescence, higher = more signal.
For assay [5] the target is unchanged. As to the kind of experiment: calcium-bound CALM1 binders on microarrays, profiling panel, artefact control for SMM control-protein annotation, biochemical, small-molecule microarray, Cy5-labelled CALM1, plus calcium (AID 1112).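 Note: score merges spot fluorescence with signal to noise from triplicate slides.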 The following applies: Cy5-CALM1 binding fluorescence, higher = more signal.
Assay [6] can be described thus: small-molecule microarray binders of probe aWnt5a, primary screen, biochemical, biotinylated probe, 635/667 nm fluorescence (AID 1113).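 Note: score merges 667 nm fluorescence intensity with signal-to-noise per printed feature.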 To be noted: higher = more signal.
The nature of assay [7]: small-molecule microarray binders of probe aShh, primary screen, biochemical, biotinylated probe, 635/667 nm fluorescence (AID 1114).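 Note: probe is biotin-labelled aShh protein from a stem cell growth factor screen; measures binding of labelled protein to compounds printed on the slide; score merges feature fluorescence at 667 nm with signal-to-noise.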 To be noted: higher = more signal.
Assay [8] is described as follows: small-molecule microarray binders of probe aNog, primary screen, biochemical, biotinylated probe, 635/667 nm fluorescence (AID 1115).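 Note: probe is biotinylated aNog protein used at 0.15 µg/mL for 1 h at 4 C; z-score combines 667 nm fluorescence of each spot with its signal to noise.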 The following applies: higher = more signal.
Assay [9] concerns the target Torsin-1A-interacting protein 1 (Homo sapiens) (UniProt Q5JTV8). The experiment in a line: LAP1 binders from COS7 cell lysate, primary screen, small-molecule microarray, 635/667 nm fluorescence (AID 1116). The following applies: COS7-hLAP1 lysate binding, 635 nm fluorescence, higher = more signal.
Assay [10] deals with Alpha-bungarotoxin (Bungarus multicinctus) (UniProt P60615). The experiment in a line: alpha-bungarotoxin binders on microarray, profiling panel, artefact control for SMM control protein annotation, biochemical, small-molecule microarray, Alexa647 label, 635/667 nm fluorescence (AID 1117). The following applies: alpha-BTX-A647 binding fluorescence, higher = more signal.
Sequence of Alpha-bungarotoxin (Bungarus multicinctus) (P60615 whole entry, looked up): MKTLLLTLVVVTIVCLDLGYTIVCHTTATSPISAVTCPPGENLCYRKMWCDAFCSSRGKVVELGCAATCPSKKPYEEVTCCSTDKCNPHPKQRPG

Sequence of Torsin-1A-interacting protein 1 (Homo sapiens) (Q5JTV8 whole entry, looked up): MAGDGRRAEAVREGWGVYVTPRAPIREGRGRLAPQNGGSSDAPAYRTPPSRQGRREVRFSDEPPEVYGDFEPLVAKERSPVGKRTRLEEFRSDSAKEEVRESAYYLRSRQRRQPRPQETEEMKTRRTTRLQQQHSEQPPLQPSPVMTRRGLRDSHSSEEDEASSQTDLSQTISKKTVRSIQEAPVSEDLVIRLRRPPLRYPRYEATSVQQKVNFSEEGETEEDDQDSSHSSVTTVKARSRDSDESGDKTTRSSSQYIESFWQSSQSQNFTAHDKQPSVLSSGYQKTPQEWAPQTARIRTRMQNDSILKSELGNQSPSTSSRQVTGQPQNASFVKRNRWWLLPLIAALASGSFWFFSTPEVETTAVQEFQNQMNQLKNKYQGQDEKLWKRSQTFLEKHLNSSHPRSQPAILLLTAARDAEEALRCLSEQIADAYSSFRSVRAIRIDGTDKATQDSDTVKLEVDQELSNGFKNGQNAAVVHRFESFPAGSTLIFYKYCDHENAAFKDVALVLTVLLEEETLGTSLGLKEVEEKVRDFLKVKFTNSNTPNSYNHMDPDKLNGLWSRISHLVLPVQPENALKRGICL
Sequence of Left-right determination factor 2 (Homo sapiens) (O00292 whole entry, looked up): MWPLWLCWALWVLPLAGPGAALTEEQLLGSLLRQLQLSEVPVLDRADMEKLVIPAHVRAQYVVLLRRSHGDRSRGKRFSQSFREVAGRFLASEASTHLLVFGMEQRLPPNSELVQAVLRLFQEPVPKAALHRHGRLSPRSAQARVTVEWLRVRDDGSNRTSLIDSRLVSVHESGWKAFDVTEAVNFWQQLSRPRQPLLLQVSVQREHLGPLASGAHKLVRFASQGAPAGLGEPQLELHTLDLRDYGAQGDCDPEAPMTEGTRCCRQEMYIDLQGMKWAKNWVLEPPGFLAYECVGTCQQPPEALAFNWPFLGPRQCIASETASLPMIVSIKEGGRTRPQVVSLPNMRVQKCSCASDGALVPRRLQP

With `COc1ccc([Si](C)(C)[C@H]2[C@H](CC(=O)N(CCO)Cc3ccccc3)O[C@@]3(C(=O)N(Cc4cccc(N5C(=O)c6cccc7cccc5c67)c4)c4ccccc43)[C@@H]2C)cc1`, the composite z-score was 0.9 in assay [1]; 0.45 in assay [3]; 0.847 in assay [4]; -0.0174 in assay [5]; -0.107 in [6]; -0.165 in assay [7]. The composite z-score was 0.0857 in [8], 0.389 in [9] and 0.942 in assay [10]. Besides, the z-score in [2] is -4.25.

Consider `COCCOC(=O)N1C(=O)[C@@]2(c3ccccc31)[C@H](C(=O)N1CCCCCCC1)[C@H]1C(=O)O[C@H](c3ccccc3)[C@H](c3ccccc3)N1[C@@H]2c1ccccc1OCCO`, for which the composite z-score in assay [1] turned out to be 1.36; in assay [3], 0.941; in assay [4], 2.43; in assay [5], 1.43; in assay [6] it was 0.883; in assay [7] it was 2.65. The composite z-score was determined as 2.48 in assay [8], 4.19 in [9] and 2.36 in assay [10]. This compound also gave a z-score in assay [2] of -1.78.

For `C=C(C(=O)CC[C@H](OC(=O)c1cccnc1)c1ccccc1OCCO)C(C)C`, the composite z-score in [1] was 1.05; in assay [3], 0.753; in assay [4], -0.62; in assay [5], -1.24; in assay [6], 0.121; in [7], -0.0035. In addition, the composite z-score in assay [8] is -0.176; in assay [9], 1.99; in assay [10], 0.892. Besides, in assay [2], the z-score is -2.71.

Turning to `O=C(CS)NCCCCCCNC(=O)[C@H]1C[C@H]2C(=O)N3CCC[C@H]3C(=O)N2[C@H]1c1ccc(O)cc1`, the composite z-score in [1] is -0.185; in assay [3] it was -0.0156; in assay [4], 0.511; in [5], 0.425; in assay [6], -0.0236; in [7], -0.0011. Moreover, the composite z-score in [8] came to 0.202; in assay [9], 1.68; in assay [10], 0.927. The same compound came in with a z-score in assay [2] of -0.32.

As to `CC(C)CNC(=O)[C@@]1(C)c2ccccc2C(=O)N(C(C)C)[C@H]1c1ccc(CO)cc1`, the composite z-score in assay [1] was -1.4; in [3], -0.243; in [4] it was -0.489; in assay [5] it was -0.577; in [6] it was -0.191; in assay [7] it was -0.375. The composite z-score in assay [8] is -0.524; in assay [9] it was -0.181; in [10], -0.018. In assay [2], this compound yielded a z-score of -1.13.

On to `COc1ccc(C#Cc2ccc3c(c2)[C@]2(C(=O)N3)[C@H](C(=O)N3CCN(c4ncccn4)CC3)[C@H]3C(=O)O[C@H](c4ccccc4)[C@H](c4ccccc4)N3[C@@H]2c2ccc(O)cc2)cc1`, for which the composite z-score in [1] amounted to 1.4; in assay [3], 0.169; in [4], 1.23; in assay [5], 0.0193; in [6], 0.115; in assay [7], 0.315. Also, the composite z-score in assay [8] is -0.406; in assay [9], 0.399; in assay [10] it was 0.531. In assay [2], this compound registered a z-score of -1.73.

For `NC(=O)NCC#Cc1ccc2c(c1)[C@]1(C(=O)N2)[C@H](C(=O)NC[C@H](O)c2ccccc2)[C@H]2C(=O)O[C@H](c3ccccc3)[C@H](c3ccccc3)N2[C@@H]1c1ccccc1OCCO`, the composite z-score was 1.41 in assay [1]; -0.914 in assay [3]; 0.103 in assay [4]; -0.134 in [5]; -0.139 in assay [6]; -0.301 in [7]. Besides, the values for the composite z-score in [8], in [9] and in [10] were 0.665, 0.433 and 3.26, respectively. In addition, in [2], the z-score was -1.49.

For `C=CCNC(=O)[C@H]1[C@@H]2C(=O)O[C@@H](c3ccccc3)[C@@H](c3ccccc3)N2[C@@H](c2ccc(O)cc2)[C@]12C(=O)Nc1ccc(C#Cc3ccc(OC)cc3)cc12`, the composite z-score in assay [1] was 0.758; in [3] it was 0.884; in assay [4] it was 0.664; in [5], -0.367; in assay [6] it was -0.219; in [7], 0.278. In addition, the values for the composite z-score in [8], in assay [9] and in assay [10] were 0.409, 1.31 and 0.196, respectively. This compound displayed a z-score in assay [2] of -2.06.

`C=C(C(=O)CC[C@@H](OC(=O)c1cccnc1)c1ccc(CO)o1)C(C)C`: the composite z-score in [1] was 1.03; in assay [3], 0.46; in [4] it was -0.478; in assay [5] it was -0.835; in assay [6] it was -0.139; in assay [7], -0.0701. Further, the results for the composite z-score in assay [8], in assay [9] and in [10] were 0.337, 1.35 and 0.346, respectively. In addition, the z-score in assay [2] was -1.24.

Consider `COc1ccccc1CN1C(=O)c2ccccc2[C@](Cc2ccccc2I)(C(=O)NC2CC2)[C@@H]1c1ccc(CO)cc1`, for which the composite z-score in assay [1] was 1.43; in assay [3] it was 0.471; in [4], 0.654; in assay [5], -0.265; in assay [6] it was 0.0704; in assay [7], 0.242. For the same compound, the composite z-score in [8] was -0.354; in assay [9], 1.69; in assay [10], 1.38. Besides, the z-score in assay [2] is -1.93.

Turning to `COc1ccc([Si](C)(C)[C@@H]2[C@@H](CCO)O[C@]3(C(=O)N(Cc4cccc(N(C=O)c5ccccc5)c4)c4ccccc43)[C@H]2C)cc1`, the composite z-score in assay [1] was -0.179; in assay [3], -0.223; in assay [4], 1.13; in assay [5], 1.09; in assay [6], -0.176; in assay [7] it was 0.0611. The values for the composite z-score in assay [8], in assay [9] and in assay [10] were -0.0002, 0.494 and 0.956, respectively. Also, the z-score in [2] was -4.85.

Take `CC1CC/C=C\[C@H]2OC34C=CCN(CCN5CCOCC5)C(=O)[C@H]3N(CCCCCO)C(=O)[C@@H]4C2C(=O)O1` (stereo not given in full): the composite z-score in assay [1] is -1.78; in assay [3], 0.0111; in assay [4], -1.87; in assay [5] it was -1.59; in assay [6] it was -0.224; in assay [7] it was -0.0769. In addition, the composite z-score was -0.321 in assay [8], -0.595 in assay [9] and -1.06 in [10]. In assay [2], this compound registered a z-score of 0.824.

Regarding `Cc1c(NC(=O)/C(C#N)=C/C=C/c2ccccc2)c(=O)n(-c2ccccc2)n1C`, the composite z-score in assay [1] is -0.353; in [3] it was 0.277; in assay [4], 0.193; in assay [5] it was -0.0357; in assay [6], -0.145; in assay [7], -0.416. The composite z-score in [8] is -0.49; in assay [9], -0.296; in assay [10], 0.754. This compound also had a z-score in assay [2] of -0.683.

`COc1c(C)cc(-c2cc3c(c(-c4ccccc4)n2)[Si](C(C)C)(C(C)C)O[C@H]3c2ccccc2)cc1C`: the composite z-score is -0.217 in assay [1]; -0.009 in assay [3]; -0.0867 in assay [4]; -0.24 in assay [5]; -0.006 in [6]; -0.147 in assay [7]. Moreover, the figures for the composite z-score in assay [8], in assay [9] and in assay [10] were -0.482, 0.38 and 0.614, respectively. In assay [2], the z-score is -0.526.

In the case of `CCCCCCC#C[Si](O[C@H](c1ccccc1)c1cn([C@H](C)c2ccccc2)nn1)(C(C)C)C(C)C`, the composite z-score in assay [1] is 0.444; in assay [3], 0.434; in assay [4], -0.193; in assay [5], -0.455; in assay [6] it was 0.0317; in assay [7], -0.138. Further, the composite z-score is -0.139 in [8], -0.0802 in [9] and -0.0777 in [10]. In addition, the z-score in assay [2] was -1.57.

As to `O=C(NCC(F)(F)F)[C@@H]1c2ccccc2C(=O)N(Cc2ccccc2)[C@H]1c1ccc(CO)cc1`, the composite z-score is 0.337 in assay [1]; -1.78 in assay [3]; -0.189 in assay [4]; 0.621 in [5]; -0.158 in assay [6]; -0.0849 in assay [7]. Besides, the composite z-score in [8] is 0.0056; in assay [9], -0.236; in [10], -0.846. In [2], the z-score was -0.32.

On to `C=CCC(OC(C)=O)[C@@H]1[C@@H](N(Cc2cc3ccccc3o2)C(=O)c2cccc3ccccc23)c2cc(OCCCO)ccc2N1C(=O)Cc1ccc(OC)cc1` (stereo not given in full), for which the composite z-score in [1] was -0.0348; in assay [3] it was 0.443; in assay [4], -0.158; in assay [5] it was 0.344; in [6] it was -0.0816; in assay [7], -0.0146. For the same compound, the composite z-score in assay [8] is 0.328; in [9] it was 0.153; in assay [10], 0.608. Besides, the z-score in [2] was -0.431.

The record behind these values is PubChem BioAssay.
